Reference: PubChem BioAssay (NCI)
Compounds without any hit were thinned out: in the full panel of roughly 79,000, 15% have a hit. No stated cut-off is given here; in the data, active means growth inhibition above about 70%; inactive means the rest.

Columns and labels:
[1] = NCI Yeast Anticancer Drug Screen. Data for the rad50 strain (AID 155);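 further: 0% = growth of vehicle-only cultures of the same strain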; details: S. cerevisiae rad50 strain growth inhibition; at 50.0 µM; stronger effect = higher value
In short: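 Compounds were tested on a yeast strain with an engineered DNA damage repair alteration; the reported value is growth inhibition normalised to vehicle treatment.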

[2] = NCI Yeast Anticancer Drug Screen. Data for the mec2-1 strain (AID 157); details: S. cerevisiae mec2-1 strain, at 50.0 µM, stronger effect = higher value
In short: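 Growth inhibition is read against vehicle-treated controls after compound exposure of the mec2-1 yeast strain, which is defective in DNA damage repair or cell cycle control.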

[3] = NCI Yeast Anticancer Drug Screen. Data for the sgs1 mgt1 strain (AID 161);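 further: 0% = growth of cultures given vehicle only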; details: S. cerevisiae sgs1 mgt1 strain, at 50.0 µM, stronger effect = higher value
In short: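 Growth of a repair-deficient yeast mutant was monitored after compound treatment and expressed as inhibition relative to vehicle-treated cultures.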

[4] = NCI Yeast Anticancer Drug Screen. Data for the cln2 rad14 strain (AID 165);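 further: 0% = growth equal to vehicle treated cultures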; details: S. cerevisiae cln2 rad14 strain, at 50.0 µM, stronger effect = higher value
In short: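 Growth inhibition, relative to vehicle-treated controls, is the read-out. The test organism is a yeast strain with defined genetic alterations, cln2 rad14.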

[5] = NCI Yeast Anticancer Drug Screen. Data for the bub3 strain (AID 167); details: S. cerevisiae bub3 mutant strain, at 50.0 µM, stronger effect = higher value
In short: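 Growth of a checkpoint-deficient yeast mutant is measured after compound exposure. Values represent inhibition relative to vehicle.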

[6] = NCI Yeast Anticancer Drug Screen. Data for the mlh1 rad18 strain (AID 175); details: S. cerevisiae mlh1 rad18 strain growth inhibition; at 50.0 µM; stronger effect = higher value
In short: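 Cells of a genetically altered yeast strain, deficient in DNA damage repair, were treated with compound. Their growth was then compared with that of vehicle-treated cultures to give inhibition.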

Measured: growth inhibition

O=c1c2ccccc2oc2nc3ccc(Cl)cc3n12
inactive: [1] -6.3% | [2] -7.5% | [3] 0.45% | [4] -30.9% | [5] 10.6% | [6] -1.85%

CC(C)(S)CNCCSC(=O)c1ccccc1
inactive: [1] 2.8% | [2] -0.2% | [3] 23.1% | [4] -16.1% | [5] 63.5% | [6] 30.1%

O=C(OCc1ccccc1)N1CCCCC1
inactive: [1] 7.9% | [2] -2.65% | [3] 5.45% | [4] -13.2% | [5] 22.2% | [6] -1%

O=C1OC(/C=C/c2ccccc2)=NC/1=C\c1ccc(Cl)cc1
inactive: [1] 23.4% | [2] 14.1% | [3] 23.6% | [4] 13.7% | [5] 7.15% | [6] 10.2%

O=[N+]([O-])c1cc(C(F)(F)F)ccc1Oc1cccc(C(F)(F)F)c1
inactive: [1] -13.4% | [2] 2% | [3] 5.6% | [4] -64.8% | [5] 42.6% | [6] 16.9%

CN(C)S(=O)(=O)C=C(c1ccccc1)c1ccccc1
inactive: [1] 1.25% | [2] 4.1% | [3] 17.4% | [4] -5.1% | [5] 15.3% | [6] -0.2%

OC(CCN1CCC2CCC(C2)C1)(c1ccccc1)c1ccco1 (stereo unspecified)
inactive: [1] 7.75% | [2] -3.15% | [3] -5.25% | [4] -15.6% | [5] -0.05% | [6] -4.75%

CCOC(=O)c1ccnc2ccccc12
inactive: [1] -5.05% | [2] -3.75% | [3] 1.1% | [4] -4.85% | [5] 5.65% | [6] 3.7%

NC(=N\C1=NCCN1)/C(N)=N/C1=NCCN1
inactive: [1] -13.4% | [2] 5.35% | [3] -1.35% | [4] -29.5% | [5] -2.3% | [6] -13.2%

COC(=O)CCC(=O)CC(=O)C(=O)Nc1c(Cl)cc([N+](=O)[O-])cc1Cl
inactive: [1] 11.4% | [2] -17.1% | [3] 0.5% | [4] 24.1% | [5] -4.5% | [6] 3.8%

C/C(C/C(C)=N/O)=N/O
inactive: [1] -8.6% | [2] -5.85% | [3] 2.8% | [4] 0.45% | [5] -2.55% | [6] 17.7%

COc1ccc2c(c1OC)C(=O)OC2(O)C1=NCCc2cc3c(cc21)OCO3 (stereo unspecified)
inactive: [1] 19% | [2] -7.25% | [3] 8.1% | [4] 21.3% | [5] 4.05% | [6] 13.2%

CCCCNC(=O)/C=C\C(=O)O
inactive: [1] 5.95% | [2] -10.3% | [3] -1.65% | [4] 2.75% | [5] -8.5% | [6] 1.45%

N#Cc1c2nc3ccccc3nc2n2ccccc12
inactive: [1] 0.7% | [2] 19.4% | [3] -18.9% | [4] 1.25% | [5] 1.15% | [6] 53.8%

COC1(OC)CC2OC1C1N=NN(C(=O)OC(C)(C)C)C21 (stereo unspecified)
inactive: [1] 28.1% | [2] 13.3% | [3] 6.8% | [4] 21.6% | [5] 16.8% | [6] 31.4%

C=CCN(CC=C)P(=O)(N(CC=C)CC=C)N(CC=C)CC=C
inactive: [1] 22.3% | [2] 8.9% | [3] 16.4% | [4] 0.15% | [5] 17.6% | [6] 21.4%

Cc1c2c(c(C)c3c1C(=O)c1cc4c(cc1C3=O)OCO4)OC(C)O2
inactive: [1] -10.5% | [2] -15.5% | [3] -18.6% | [4] -28.4% | [5] -47.7% | [6] -18.6%

Nc1ccn([C@@H](C=O)C[C@@H](C=O)CO)c(=O)n1
inactive: [1] -3.45% | [2] -0.85% | [3] 14.8% | [4] 19.3% | [5] 11.2% | [6] -45.6%

CCCN=C(NC(=O)c1ccc(Cl)cc1)SC
inactive: [1] -16.3% | [2] -41.5% | [3] -6.05% | [4] -6.7% | [5] 8.05% | [6] -46.4%

COc1ccc2ccccc2c1CN1CCOCCOCCN(Cc2c(OC)ccc3ccccc23)CCOCCOCC1
inactive: [1] -18.1% | [2] -34.5% | [3] -23.4% | [4] -28.1% | [5] 5.75% | [6] -29.4%

Clc1ccccc1C1OCCCO1
inactive: [1] -0.95% | [2] 15.1% | [3] -22.4% | [4] -29.8% | [5] -8.1% | [6] -6.1%
